The nature of assay [1]: qHTS assay for measurement of the activity of small molecule inhibitors on Zika virus induced Caspase-3 activity in human iPSC derived neural progenitor cells (hNPCs) (AID 1224857). Further: nearly all actives have a fitted effect of over 65% in size. The method, boiled down: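 After overnight (16–20 h) culture at 350 cells/well, hNPCs get compound, then ZIKV 2 FFU/cell one hour later. Six hours on, Caspase-Glo 3/7 is added and luminescence measured.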

Assay [2] in a line: qHTS assay for measurement of the activity of small molecule inhibitors on Zika virus induced Caspase-3 activity in human astrocytoma cells (AID 1224859). The gist of the method: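 Inhibition of Zika-induced caspase-3/7 activity: SNB-19 cells, 1 h compound pretreatment, ZIKV 2 FFU/cell for 6 h at 37 C, Caspase-Glo luminescence read-out.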
The nature of assay [3]: Natriuretic polypeptide receptor (hNpr1) antagonism - Pilot counterscreen GloSensor control cell line (AID 1347045; calls by dose curve; further: potency means the concentration at half of the fitted maximal effect). The gist of the method:
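The SNP-driven cGMP luminescence signal (50 uM, 20 min, room temperature) was measured in GloSensor HEK293 control cells. Compounds were tested as a LOPAC titration series and preincubated for 30-50 min.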

The target of assay [4] is Atrial natriuretic peptide receptor 1 (Homo sapiens) (UniProt P16066). The experiment in a line: Natriuretic polypeptide receptor (hNpr1) antagonism - Pilot screen (AID 1347049; calls by dose curve;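 further: agonist-evoked cGMP luminescence read 20 min after hNppA addition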; further: potency means the concentration at half of the fitted maximal effect). The method, boiled down:
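cGMP-sensor HEK293/hNpr1 cells, 1500/well, plated overnight at 37C. 2% GloSensor reagent, 2 h RT. Compound (23 nL pin transfer) 30 min RT, baseline luminescence pre-read. 0.1 nM hNppA, 20 min RT, post-read.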

The target of assay [5] is Atrial natriuretic peptide receptor 2 (Homo sapiens) (UniProt P20594). The experiment in a line: Natriuretic polypeptide receptor (hNpr2) antagonism - Pilot subtype selectivity assay (AID 1347050; calls by dose curve; further: potency means the concentration at half of the fitted maximal effect). The gist of the method: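 Luminescence from a genetically encoded cGMP luciferase biosensor in hNpr2-expressing HEK293 cells is read before and 20 min after adding 1 nM hNppC. Test compounds, in interplate 1:5 titrations, are added 30-50 min ahead of the agonist.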

Assay [6] is described as follows: NS1 protein of Zika virus - qHTS assay to identify small molecule inhibitors in human HEK 293 cells (AID 1347053). Further: nearly all actives have a fitted effect of over 55% in size. Further: potency means the concentration at half of the fitted maximal effect. The method, boiled down: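 In this cell-based screen, HEK 293 cultures received compound for one hour before Zika MR766 at MOI = 0.5. NS1 was quantified 24 hours later by TR-FRET, normalized to virus-free wells and infected wells.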
(Quantitative high-throughput screening tests each substance at several concentrations.)

For assay [7], the target named is T1, Tyrosine-protein phosphatase non-receptor type substrate 1 (Homo sapiens) + Leukocyte surface antigen CD47 (Homo sapiens) (UniProt P78324+Q08722). The experiment in a line: CD47-SIRPalpha protein protein interaction - HTRF assay qHTS validation (AID 1347058; active means well fitted curve in the direction sought with a large enough effect in the signal ratio, not every such curve was filed as active; the % refers to the signal ratio; further: series mostly up to about 38 µM). The method, boiled down: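 Soluble extracellular domains (6His-CD47, Avi-tag-biotinylated SIRPalpha) in PBS pH 7.4 with 0.05% IGEPAL CA-630. Compounds were preincubated 30 min at RT with CD47 and anti-His-Eu, then SIRPalpha and SAV-XL665 were added. TR-FRET 665/615 ratio.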
For orientation: In TR-FRET formats the signal depends on donor and acceptor labels being close together.

Assay [8] deals with T1, Tyrosine-protein phosphatase non-receptor type substrate 1 (Homo sapiens) + Leukocyte surface antigen CD47 (Homo sapiens). The assay can be described thus: CD47-SIRPalpha protein protein interaction - Alpha assay qHTS validation (AID 1347059).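 Further: bead proximity luminescence from CD47 binding SIRPalpha after compound preincubation with SIRPalpha.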 The method, boiled down: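 SIRPalpha-biotin 25 nM + cpd, 30 min RT, dark; add CD47-His 12.5 nM, 30 min; add Ni-NTA/SAV beads 10 ug/mL, 30 min; AlphaScreen. Buffer PBS pH 7.4 + 0.05% IGEPAL CA-630. Non-biotinylated SIRPalpha as control inhibitor.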

For assay [9], the target named is Parathyroid hormone/parathyroid hormone-related peptide receptor (Homo sapiens) (UniProt Q03431). The assay can be described thus: qHTS for PTHR1 Agonists: Optimization Screen against the NCGC LOPAC library (AID 1347079).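 Further: GloSensor cAMP luminescence in HEK-293 GP2 cells expressing human PTHR1 with IBMX.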 The gist of the method:
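Signal increase flags agonism. GP2 cells, derived from HEK-293, express human PTHR1 and a GloSensor cAMP construct.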

Assay [10] addresses N-terminal Xaa-Pro-Lys N-methyltransferase 1 (Homo sapiens) (UniProt Q9BV86). The experiment in a line: qHTS Assay for Inhibitors of N-terminal methyltransferase 1 (NTMT1): LOPAC validation of the NTMT1 SAHH-coupled ThioGlo3 Assay (AID 1347143).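 Further: SAH from peptide methylation measured as thiol fluorescence via SAHH coupling and ThioGlo3; nearly all actives have a fitted effect of over 70% in size.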 Further: potency means the concentration at half of the fitted maximal effect. The gist of the method:
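Steps: dispense 125nM NTMT1; pin-transfer test compounds at several concentrations, with 1uM RCC1-6 peptide as control; incubate 1 min; start with reagent holding 100uM SAM, 10uM SAHH, 15uM ThioGlo3; read at 0 and 30 min.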

Assay [11] concerns Zika virus NS2B-NS3 protease (unlinked). The assay can be described thus: Optimization of GU AMC qHTS for Zika virus inhibitors: Unlinked NS2B-NS3 protease assay (AID 1347151). Further: nearly all actives have a fitted effect of over 80% in size. Further: potency means the concentration at half of the fitted maximal effect. The method, boiled down: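 Noncovalent complex of NS2B hydrophilic domain and NS3 protease domain, 25 nM final, in 10 mM Tris-HCl pH 8.0, 0.01% Tween 20. AMC fluorescence change over 15 min at room temperature was fitted to a 4-parameter Hill equation.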

In assay [12] the target is T1, Tyrosine-protein phosphatase non-receptor type substrate 1 (Homo sapiens) + Leukocyte surface antigen CD47 (Homo sapiens). The experiment in a line: CD47-SIRPalpha protein protein interaction - LANCE assay qHTS validation (AID 1347057; active means well fitted curve in the direction sought with a large enough effect in the signal ratio, with a control signal flat, not every such curve was filed as active; the % refers to the signal ratio; further: series mostly up to about 38 µM). The gist of the method: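 Inhibition of soluble CD47/SIRPalpha ectodomain association by titrated compounds, measured as 665/615 nm time-resolved FRET ratio after sequential 30 min room-temperature incubations.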

Results filed as inconclusive are left out. Calls of active or inactive are those of the source. Unless noted, the call rests on the fitted dose curve; in most records, active means well fitted curve in the direction sought with a large enough effect; inconclusive means small, poorly fitted or top-dose-only effect, or another doubt; inactive means no such curve, though single readings can be large; an effect the other way counts as inactive or inconclusive.

Sequence of Atrial natriuretic peptide receptor 1 (Homo sapiens) (P16066 whole entry, looked up): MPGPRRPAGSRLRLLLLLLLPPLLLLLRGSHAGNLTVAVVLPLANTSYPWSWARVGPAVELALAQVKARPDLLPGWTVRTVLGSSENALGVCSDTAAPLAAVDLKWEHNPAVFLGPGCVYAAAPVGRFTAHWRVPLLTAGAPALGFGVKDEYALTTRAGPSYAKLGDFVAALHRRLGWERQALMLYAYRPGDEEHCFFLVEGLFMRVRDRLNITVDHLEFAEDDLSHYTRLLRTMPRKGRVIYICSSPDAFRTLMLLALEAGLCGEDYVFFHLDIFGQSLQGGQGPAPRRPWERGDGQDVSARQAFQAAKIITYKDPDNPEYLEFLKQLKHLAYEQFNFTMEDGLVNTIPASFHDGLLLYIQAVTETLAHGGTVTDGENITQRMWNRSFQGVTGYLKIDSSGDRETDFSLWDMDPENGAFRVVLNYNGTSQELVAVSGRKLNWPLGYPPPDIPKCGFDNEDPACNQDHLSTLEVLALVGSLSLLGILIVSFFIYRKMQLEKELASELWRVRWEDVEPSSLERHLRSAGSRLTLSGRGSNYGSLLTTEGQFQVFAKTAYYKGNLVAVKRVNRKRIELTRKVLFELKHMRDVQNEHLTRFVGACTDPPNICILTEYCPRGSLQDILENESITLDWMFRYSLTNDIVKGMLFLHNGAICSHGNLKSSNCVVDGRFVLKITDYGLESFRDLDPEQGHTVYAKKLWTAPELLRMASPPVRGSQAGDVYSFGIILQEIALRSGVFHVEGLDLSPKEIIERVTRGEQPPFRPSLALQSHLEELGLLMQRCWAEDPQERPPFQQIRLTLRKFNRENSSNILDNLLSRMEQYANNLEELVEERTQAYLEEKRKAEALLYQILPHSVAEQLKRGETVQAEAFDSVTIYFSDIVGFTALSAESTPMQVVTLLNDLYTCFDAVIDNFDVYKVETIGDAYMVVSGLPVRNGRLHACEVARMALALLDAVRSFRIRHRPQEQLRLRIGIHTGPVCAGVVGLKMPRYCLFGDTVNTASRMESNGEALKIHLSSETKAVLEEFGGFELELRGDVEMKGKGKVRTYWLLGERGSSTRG
Sequence of Atrial natriuretic peptide receptor 2 (Homo sapiens) (P20594 whole entry, looked up): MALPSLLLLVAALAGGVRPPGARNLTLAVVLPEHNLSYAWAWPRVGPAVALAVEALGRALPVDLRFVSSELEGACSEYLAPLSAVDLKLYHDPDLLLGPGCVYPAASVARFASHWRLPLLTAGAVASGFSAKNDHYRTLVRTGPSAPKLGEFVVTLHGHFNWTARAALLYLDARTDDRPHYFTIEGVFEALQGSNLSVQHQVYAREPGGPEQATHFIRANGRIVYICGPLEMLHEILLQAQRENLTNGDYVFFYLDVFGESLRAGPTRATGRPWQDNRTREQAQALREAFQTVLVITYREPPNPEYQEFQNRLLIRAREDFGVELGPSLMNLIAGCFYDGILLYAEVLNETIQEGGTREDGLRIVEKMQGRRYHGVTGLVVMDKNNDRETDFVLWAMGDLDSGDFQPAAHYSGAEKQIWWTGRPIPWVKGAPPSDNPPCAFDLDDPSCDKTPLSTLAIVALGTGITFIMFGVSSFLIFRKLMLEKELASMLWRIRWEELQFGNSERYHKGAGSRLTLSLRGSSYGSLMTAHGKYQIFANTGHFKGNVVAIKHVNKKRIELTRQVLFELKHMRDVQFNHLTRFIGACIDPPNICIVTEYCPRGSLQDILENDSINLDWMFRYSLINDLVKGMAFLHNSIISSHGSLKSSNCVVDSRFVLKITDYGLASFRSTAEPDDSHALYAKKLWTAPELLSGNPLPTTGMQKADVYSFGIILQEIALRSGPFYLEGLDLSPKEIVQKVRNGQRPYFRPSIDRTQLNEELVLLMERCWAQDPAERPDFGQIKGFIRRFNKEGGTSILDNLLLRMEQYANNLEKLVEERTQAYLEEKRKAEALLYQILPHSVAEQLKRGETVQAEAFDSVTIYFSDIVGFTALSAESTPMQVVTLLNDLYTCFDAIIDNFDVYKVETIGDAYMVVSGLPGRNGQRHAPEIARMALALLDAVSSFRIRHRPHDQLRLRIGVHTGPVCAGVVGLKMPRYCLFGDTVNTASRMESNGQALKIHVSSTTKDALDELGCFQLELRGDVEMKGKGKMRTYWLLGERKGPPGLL
Sequence of N-terminal Xaa-Pro-Lys N-methyltransferase 1 (Homo sapiens) (Q9BV86 whole entry, looked up): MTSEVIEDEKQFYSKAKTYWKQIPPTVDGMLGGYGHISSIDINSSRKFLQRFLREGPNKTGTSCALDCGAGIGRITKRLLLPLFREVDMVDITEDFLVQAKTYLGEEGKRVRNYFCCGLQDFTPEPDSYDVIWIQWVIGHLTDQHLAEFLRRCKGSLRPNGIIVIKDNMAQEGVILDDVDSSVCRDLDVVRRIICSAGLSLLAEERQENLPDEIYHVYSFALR
T1 sequence (P78324 whole entry, looked up, the tested form may be a part): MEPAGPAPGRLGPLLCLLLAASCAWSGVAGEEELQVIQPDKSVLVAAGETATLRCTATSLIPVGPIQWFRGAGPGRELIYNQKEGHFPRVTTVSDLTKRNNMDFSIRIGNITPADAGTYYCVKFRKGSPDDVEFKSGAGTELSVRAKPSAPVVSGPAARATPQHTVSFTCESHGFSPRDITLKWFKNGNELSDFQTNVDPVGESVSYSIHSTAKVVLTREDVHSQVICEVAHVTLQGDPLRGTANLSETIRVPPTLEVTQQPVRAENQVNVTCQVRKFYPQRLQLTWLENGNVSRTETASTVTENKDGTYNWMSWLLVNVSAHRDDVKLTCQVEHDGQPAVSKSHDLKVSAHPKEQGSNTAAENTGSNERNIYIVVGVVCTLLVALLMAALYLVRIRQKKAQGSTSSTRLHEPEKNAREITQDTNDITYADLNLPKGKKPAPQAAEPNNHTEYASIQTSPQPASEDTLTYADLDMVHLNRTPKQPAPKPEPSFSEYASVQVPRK
T1 sequence (Q08722 whole entry, looked up, the tested form may be a part): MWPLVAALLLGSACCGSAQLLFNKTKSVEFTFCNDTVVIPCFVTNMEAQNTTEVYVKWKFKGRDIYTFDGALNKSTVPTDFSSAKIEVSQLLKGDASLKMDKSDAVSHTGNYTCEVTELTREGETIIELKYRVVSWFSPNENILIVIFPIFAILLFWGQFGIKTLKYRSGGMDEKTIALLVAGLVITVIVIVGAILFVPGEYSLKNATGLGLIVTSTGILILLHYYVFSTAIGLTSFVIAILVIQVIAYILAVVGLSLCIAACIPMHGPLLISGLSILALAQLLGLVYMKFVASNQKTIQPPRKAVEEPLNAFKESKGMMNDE
Sequence of Parathyroid hormone/parathyroid hormone-related peptide receptor (Homo sapiens) (Q03431 whole entry, looked up): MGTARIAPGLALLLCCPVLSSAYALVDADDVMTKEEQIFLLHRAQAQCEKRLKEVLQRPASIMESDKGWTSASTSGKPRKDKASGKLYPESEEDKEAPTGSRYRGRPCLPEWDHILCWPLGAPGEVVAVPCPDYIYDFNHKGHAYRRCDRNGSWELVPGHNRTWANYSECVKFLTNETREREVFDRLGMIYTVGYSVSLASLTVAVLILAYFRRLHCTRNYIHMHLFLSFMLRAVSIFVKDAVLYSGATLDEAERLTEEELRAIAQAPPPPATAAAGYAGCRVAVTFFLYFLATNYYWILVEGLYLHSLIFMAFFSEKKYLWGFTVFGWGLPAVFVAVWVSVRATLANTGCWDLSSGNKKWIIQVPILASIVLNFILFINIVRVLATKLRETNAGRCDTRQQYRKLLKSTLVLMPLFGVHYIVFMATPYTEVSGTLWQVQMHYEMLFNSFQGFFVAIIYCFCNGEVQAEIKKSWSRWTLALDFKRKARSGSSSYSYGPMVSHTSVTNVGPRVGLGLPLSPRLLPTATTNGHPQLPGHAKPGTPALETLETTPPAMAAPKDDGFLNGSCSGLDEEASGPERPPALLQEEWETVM

In the case of `CC(=O)C(C)=O`, the Potency entry in assay [1], in assay [2], in [3], in assay [4], in assay [5] and in assay [6] was “inactive” in each case. Besides, the Potency result in assay [8], in assay [9], in assay [10] and in assay [11] was “inactive” throughout. Also, in assay [7], the result was inactive.
Regarding `COc1cc(CC(=O)O)ccc1O`, the Potency result in assay [1], in assay [2], in assay [3], in assay [4], in assay [5] and in [8] was “inactive” each time. Also, the Potency entry in assay [9], in assay [10] and in assay [11] was “inactive” throughout. The result in [7] was inactive.
Turning to `Cc1nc(N=Nc2ccc(C(=O)O)cc2)c(COP(=O)(O)O)c(C=O)c1O`, the Potency entry in assay [1], in assay [2], in assay [3], in [5], in assay [6] and in [12] was “inactive” in each case. The Potency result in assay [8], in assay [9] and in [10] was “inactive” in each case. Besides, the outcome in assay [7] was inactive.
`CCCn1c(=O)c2[nH]c(-c3ccc(S(=O)(=O)O)cc3)nc2n(CCC)c1=O`: the Potency entry in assay [1], in assay [2], in assay [3], in assay [4], in assay [5] and in assay [6] was “inactive” in each case. Besides, the Potency entry in [8], in assay [9] and in [10] was “inactive” throughout.
Take `CN(C)CCC(c1ccc(Br)cc1)c1ccccn1` (centres undefined): the Potency entry in [1], in assay [2], in assay [3], in [4], in assay [6] and in [12] was “inactive” throughout. For the same molecule, the Potency result in assay [8], in assay [9], in [10] and in assay [11] was “inactive” throughout. Moreover, in [7], the result was inactive.
For the molecule `S=C(S)N1CCCC1`, the Potency result in assay [1], in assay [2], in [8], in assay [9] and in assay [11] was “inactive” in each case. In addition, the Potency was 7.36 µM (active) in assay [3], 9.53 µM (active) in assay [4], 7.94 µM (active) in assay [6] and 20 µM (active) in assay [10]. Moreover, the result in assay [7] was inactive.
Regarding `COc1cc([C@@H]2c3cc4c(cc3[C@H](O)C3COC(=O)[C@@H]32)OCO4)cc(OC)c1OC` (some centres undefined), the Potency entry in [1], in assay [2], in assay [3], in assay [4], in assay [6] and in assay [12] was “inactive” each time. Further, the Potency result in [8], in assay [9], in assay [10] and in assay [11] was “inactive” each time. Also, the result in assay [7] was inactive.
Take `CC(=O)O[C@H]1CC2(C)[C@@H](C[C@@H](O)[C@H]3[C@@]4(C)CC[C@@H](O)[C@@H](C)[C@@H]4CC[C@@]32C)C1=C(CCC=C(C)C)C(=O)O` (some centres undefined): the Potency result in [1], in assay [2], in assay [3], in assay [4], in assay [5] and in [9] was “inactive” in each case. The Potency result in assay [10] and in [11] was “inactive” each time.
`CCCOC(=O)c1c(-c2ccccc2)nc(CC)c(C(=O)SCC)c1CCC`: the Potency entry in [1], in assay [2], in [3], in [5], in assay [6] and in assay [12] was “inactive” throughout. Besides, the Potency result in [8], in assay [9] and in assay [10] was “inactive” throughout. Besides, the result in [7] was inactive.
For the molecule `NC(N)=[N+]1CCc2ccccc2C1`, the Potency entry in [1], in [2], in assay [3], in assay [4], in assay [5] and in assay [6] was “inactive” throughout. For the same molecule, the Potency entry in assay [8], in assay [9], in [10] and in assay [11] was “inactive” throughout. Moreover, the outcome in assay [7] was inactive.
Consider `O=c1cc(-c2ccccc2)[nH]c2nc(Cl)ccc12`, for which the Potency entry in assay [1], in assay [2], in assay [3], in [4], in [5] and in assay [6] was “inactive” each time. Also, the Potency entry in assay [9] was “inactive”. For the same molecule, the Potency in assay [10] is 79.4 µM (active); in assay [11] it was 11.9 µM (active).
Take `O=C(N[C@@H](Cc1ccccc1)C(=O)CCl)OCc1ccccc1`: the Potency result in assay [1], in [2], in [12], in assay [8], in assay [9] and in assay [11] was “inactive” each time. Also, the Potency in [3] is 3.29 µM (active); in assay [4], 10.7 µM (active); in [5] it was 4.14 µM (active). In assay [7], the result was inactive.
For `O=S(=O)(c1cccc2c(Cl)cccc12)N1CCCNCC1`, the Potency result in [1], in [2], in assay [3], in [4], in assay [5] and in [12] was “inactive” throughout. The Potency entry in assay [8], in [9] and in [11] was “inactive” each time.
Turning to `Cc1ccc2c(c1)C(N1CCN(C)CC1)=Nc1cccnc1N2`, the Potency entry in assay [1], in assay [2], in [3], in [4], in assay [6] and in assay [12] was “inactive” each time. Besides, the Potency entry in [8], in [9], in assay [10] and in [11] was “inactive” each time.
In the case of `CC(O)C(O)[C@H]1CNc2nc(N)[nH]c(=O)c2N1` (some centres undefined), the Potency entry in [1], in [2], in [3], in assay [4], in assay [5] and in [6] was “inactive” throughout. Further, the Potency result in [9] was “inactive”. In addition, the Potency was 28.2 µM (active) in assay [10] and 26.7 µM (active) in assay [11].
Regarding `CNc1cc(NS(=O)(=O)c2ccc(N)cc2)nc(NC)n1`, the Potency result in assay [1], in assay [2], in [3], in [4], in assay [5] and in assay [6] was “inactive” in each case. Further, the Potency result in assay [8], in [9], in [10] and in assay [11] was “inactive” in each case. The result in assay [7] was inactive.
For the molecule `COc1cc(/C=C(\C#N)C(=O)c2ccc(O)c(O)c2)cc(I)c1O`, the Potency entry in assay [1], in assay [2], in assay [3], in assay [4], in assay [5] and in assay [6] was “inactive” in each case. Further, the Potency result in assay [8] and in assay [9] was “inactive” throughout. Besides, the Potency in assay [10] is 50.1 µM (active).
Regarding `Cc1ccccc1/C=C/C1=NCCN1`, the Potency result in assay [1], in [2], in assay [3], in assay [4], in assay [5] and in assay [6] was “inactive” throughout. In addition, the Potency result in [8], in [9] and in assay [11] was “inactive” each time. The outcome in [7] was inactive.
As for `NS(=O)(=O)c1cccc2c1c([N+](=O)[O-])cc1nc(O)c(O)nc12`, the Potency result in [1], in assay [2], in assay [3], in [4], in [5] and in assay [6] was “inactive” throughout. Besides, the Potency result in assay [8], in assay [9] and in [11] was “inactive” in each case. Besides, the Potency in assay [10] was 50.1 µM (active).
Turning to `CN1C2CCC1CC(OC(c1ccccc1)c1ccccc1)C2` (centres undefined), the Potency result in assay [1], in [2], in [3], in assay [4], in assay [6] and in assay [12] was “inactive” in each case. The Potency result in assay [8], in assay [9] and in assay [11] was “inactive” in each case. Further, the result in [7] was inactive.
`COc1ccc(NC(=O)c2ccc(-c3ccc(-c4noc(C)n4)cc3C)cc2)cc1N1CCN(C)CC1`: the Potency result in assay [1], in assay [2], in [3], in assay [4], in assay [5] and in [12] was “inactive” each time. The Potency result in [9], in [10] and in [11] was “inactive” in each case. For the same molecule, in assay [7], the result was inactive.
On to `CCCCCCC/C=C\CCCCCCCCC(=O)O`, for which the Potency result in assay [1], in assay [2], in assay [3], in assay [4], in assay [5] and in assay [6] was “inactive” in each case. For the same molecule, the Potency result in [8], in assay [9] and in [10] was “inactive” in each case. Moreover, in [7], the result was inactive. The Potency in assay [11] was 21.2 µM (active).
